Each structure is given as a SMILES string.

The test system of the test is HT29 sg-Ctrl (RNF43 wildtype). Kind of test: cell viability activity relative to DMSO (negative = inhibition); higher = more viable cells (less growth inhibition). The conditions noted are these: 5 µM; 96 h. On the procedure: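 Broad Repurposing Library primary screen at a single dose of 5 uM. HT29 sg-Ctrl and HT29 RNF43 G659fs CRISPR-edited isogenic cells were seeded at 2500 cells/well in 384-well plates in duplicate and treated for 96 h. Viability was read by CellTiter-Glo and reported as % activity relative to DMSO, with MG132 as the positive control (negative = growth inhibition).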
`CN(c1ncccc1CNc1nc(Nc2ccc3c(c2)CC(=O)N3)ncc1C(F)(F)F)S(C)(=O)=O`: the cell viability activity was -83.1%.
As to `CNC(=O)c1nn(C)c2c1C(C)(C)Cc1cnc(Nc3ccc(N4CCN(C)CC4)cc3)nc1-2`, the cell viability activity was -74.1%.
On to `Cn1cc(CNCC2CCN(c3ncc(C(=O)NO)cn3)CC2)c2ccccc21`, for which the cell viability activity is -92.8%.
For `O=C(O)c1ccccc1-c1c2cc(I)c(=O)c(I)c-2oc2c(I)c(O)c(I)cc12` the value was -16.3%; for `O=C(NOCCO)c1cc(CN2OCCCC2=O)c(F)c(F)c1Nc1ccc(I)cc1F`, -75%.
As for `CC(C)C[C@H](NC(=O)[C@@H](NC(=O)c1cccc(-c2ccccc2)n1)[C@@H](C)O)B(O)O`, the cell viability activity is -95.4%.
For `CCOc1cc2ncc(C#N)c(Nc3ccc(F)c(Cl)c3)c2cc1NC(=O)/C=C/CN(C)C` the value was -78.7%; for `Cc1cccc(Nc2nc(-c3ccncc3)cs2)c1`, -55.8%.
For `O=C1NC(=O)[C@@H](c2cn3c4c(cccc24)CCC3)[C@@H]1c1c[nH]c2ccccc12` the value was -61.7%.
For `CCN1CCN(c2ccc(C(C)(C)NC(=O)c3cc4[nH]c5ccccc5c(=O)c4cc3F)cn2)CC1` the value was -42.7%.
As for `CCN(CC)c1ccc(C(=C2C=CC(=[N+](CC)CC)C=C2)c2ccccc2)cc1`, the cell viability activity was -97.2%.
For `S=c1[nH]cnc2nc[nH]c12` the value was -49.4%; for `COc1cc(N2CCC(N3CCN(C)CC3)CC2)ccc1Nc1ncc(Cl)c(Nc2ccccc2P(C)(C)=O)n1`, -81%; for `Nc1ccc(F)cc1NC(=O)c1ccc(CNC(=O)/C=C/c2cccnc2)cc1`, -64.8%.
For `Cc1ccc(S(=O)(=O)C=CC#N)cc1` the value was -97.7%; for `C#Cc1cccc(Nc2ncnc3cc(OC)c(OCCCCCCC(=O)NO)cc23)c1`, -71%; for `Fc1cc(-c2cccc3ncc(-c4cnn(C5CCNCC5)c4)nc23)cc(F)c1CN1CCOCC1`, -92.4%.
For `CNC(=O)c1ccccc1Nc1nc(Nc2ccc(N3CCOCC3)cc2OC)ncc1Cl` the value was -70.3%; for `Cc1ccc2c(Br)cc(Br)c(OC(=O)c3ccccc3)c2n1`, -34.5%; for `CCN(CC)CCNC(=O)c1ccc(NC(C)=O)cc1`, -3.92%.
Turning to `CN1CCC[C@@H]1Cc1c[nH]c2ccc(CCS(=O)(=O)c3ccccc3)cc12`, the cell viability activity was -27.2%.
For `Cc1ccc(C(=O)Nc2ccc(Oc3cc4cnn(C)c4cc3-c3cn[nH]c3)c(F)c2)c(=O)n1-c1ccc(F)cc1` the value was -29%; for `CCNC(=O)C#Cc1ccc2c(C(=Nc3ccc(CN(C)C)cc3)c3ccccc3)c(O)[nH]c2c1`, -96.8%; for `CC(C)(C)c1cnc(CSc2cnc(NC(=O)C3CCNCC3)s2)o1`, -81.8%.
For `NC(=O)Nc1cc(-c2cccc(F)c2)sc1C(=O)N[C@H]1CCCNC1` the value was -32.6%; for `CC(=O)O[C@@]12CO[C@@H]1C[C@H](O)[C@@]1(C)C(=O)[C@H](O)C3=C(C)[C@@H](OC(=O)[C@H](O)[C@@H](NC(=O)OC(C)(C)C)c4ccccc4)C[C@@](O)([C@@H](OC(=O)c4ccccc4)[C@H]21)C3(C)C`, -58.6%; for `Nc1ccccc1NC(=O)c1ccc(CNc2nccc(-c3cccnc3)n2)cc1`, -77%.
Consider `CN1CCN(c2ccc(OC(F)(F)F)c(Nc3ncc4c(n3)-c3c(c(C(N)=O)nn3CCO)CC4)c2)CC1`, for which the cell viability activity was -82.8%.
For `CCC1=C[C@@H]2CN(C1)Cc1c([nH]c3ccccc13)[C@@](C(=O)OC)(c1cc3c(cc1OC)N(C)[C@H]1[C@@](O)(C(=O)OC)[C@H](OC(C)=O)[C@]4(CC)C=CCN5CC[C@]31[C@@H]54)C2` the value was -40%; for `N#Cc1ccc(COC[C@H]2O[C@@H](n3c(NCc4ccc(Cl)c(Cl)c4)nc4c(N)ncnc43)[C@H](O)[C@@H]2O)cc1`, -31.3%; for `O=C(NC1CCN(CCCCC2(C(=O)NCC(F)(F)F)c3ccccc3-c3ccccc32)CC1)c1ccccc1-c1ccc(C(F)(F)F)cc1`, -92.3%.
On to `CNC(=O)c1cccc(-c2ccc3c(N4CCOC[C@@H]4C)nc(N4CCOC[C@@H]4C)nc3n2)c1`, for which the cell viability activity was -42.8%.
For `O=C(NOCC1CC1)c1ccc(F)c(F)c1Nc1ccc(I)cc1Cl` the value was -77.6%; for `Cn1c(Nc2ccc(C(F)(F)F)cc2)nc2cc(Oc3ccnc(-c4ncc(C(F)(F)F)[nH]4)c3)ccc21`, -67.4%.
For `CCCCC(=O)OCC(=O)[C@]1(O)Cc2c(O)c3c(c(O)c2[C@@H](O[C@H]2C[C@H](NC(=O)C(F)(F)F)[C@H](O)[C@H](C)O2)C1)C(=O)c1c(OC)cccc1C3=O` the value was -25.4%.
For `CCCCCCCCc1ccc(CCC(N)(CO)CO)cc1` the value was -94.1%.
In the case of `CCCCCCCCCCCC[N+](C)(C)CCOc1ccccc1`, the cell viability activity was -91.5%.

These data come from the supplement of paper PMC9177965.
